Screening data as filed in PubChem.
GSH bead fluor: compound fluoresces at 488/530 nm on GSH beads; fluorescence (KMESF) at 10 µM; 190,000 tested, 0.25% active; GSH beads flow cytometry, compound fluorescence 488/530 nm; active compounds read high; in the data active = fluorescence above about 89;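 note: glutathione beads carrying GST-tagged Bcl family fusion proteins plus one bare bead set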
RGS4-Gao reg: human RGS4-Galphao interaction regulation; Multiplexed bead flow cytometry, RGS4-Galphao binding; actives lie on both sides; 220,000 tested, 0.33% active; AID 1415; P09471; binding response (% of control), % at 10 µM; in the data active = binding response below about 49% or above about 150%; inactive = in between;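 note: fluorescent Galphao activated with aluminum fluoride binding bead-coupled RGS4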
RGS8-Gao reg: human RGS8-Galphao interaction regulation; 220,000 tested, 0.34% active; P09471; multiplexed bead flow cytometry, RGS8-Galphao binding; actives lie on both sides; response (percent of control binding), % at 10 µM; in the data active = response below about 60% or above about 140%; inactive = in between;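 note: Galphao activated as the GDP aluminium fluoride complex binding bead-coupled RGS8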
Avidin fluor: avidin bead compound fluorescence profile; Avidin beads, compound fluorescence 488/530 nm, flow cytometry; active compounds read high; fluorescence (KMESF) at 10 µM; 220,000 tested, 0.38% active; in the data active = fluorescence above about 47
RGS7-Gao: regulators of human RGS7-Galphao interaction; binding response (% of control), % at 10 µM; P09471; Multiplexed bead flow cytometry, RGS7-Galphao binding; actives lie on both sides; 220,000 tested, 0.35% active; in the data active = binding response below about 49% or above about 150%; inconclusive = no clear call, values can overlap the other calls; inactive = in between;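 note: fluorescent Galphao held in activated GDP-AlF4 state binding bead-coupled RGS7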
RGS16-Gao HTS: regulators of human RGS16-Galphao interaction | binding response (% of control), % at 10 µM | 220,000 tested, 0.38% active | bead-based flow cytometry RGS16-Galphao binding, fluorescence; actives lie on both sides;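 note: Galphao activated by GDP with aluminum fluoride before binding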
RGS-Gao: RGS4-Galphao interaction regulator (human) | 1,600 tested, 99% active | multiplexed bead flow cytometry, RGS–Galpha-o binding | shares compounds with RGS16-Gao HTS | RGS4–Galpha-o binding response, % at 10 µM;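 note: fluorescently labeled Galpha-o bound to GDP with aluminium fluoride binding biotinylated RGS beads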
Avidin counter: interferes with biotinylated probe binding to avidin beads; shares compounds with RGS16-Gao HTS; streptavidin beads, fluorescein-biotin binding, flow cytometry; inhibition, % at 10 µM; 1,700 tested, under 10 active; AID 1783;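 active = inhibition above 50%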;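 note: median green fluorescence of gated singlet beads compared with DMSO control wells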
RGS8-Gao single: confirmation of regulators of human RGS8-Galphao interaction | binding response (% of control), % at 10 µM | 1,700 tested, 3% active | bead-based flow cytometry RGS8-Galphao binding, fluorescence; actives lie on both sides | shares compounds with RGS16-Gao HTS | AID 1836; in the data active = binding response below about 72% or above about 130%; inactive = in between;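 note: Galphao activated as GDP AlF4 complex before binding bead RGS8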
RGS7-Gao confirm: confirmation of regulators of human RGS7-Galphao interaction. 1,700 tested, 7.8% active. response (percent of control binding), % at 10 µM. AID 1837. bead-based flow cytometry RGS7-Galphao binding; actives lie on both sides. shares compounds with RGS16-Gao HTS; in the data active = response below about 75% or above about 130%; inactive = in between;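 note: fluorescent Galphao activated with GDP and aluminum fluoride binding bead-coupled RGS7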
RGS16-Gao single: confirmation of regulators of human RGS16-Galphao interaction. shares compounds with RGS16-Gao HTS. bead-based flow cytometry, RGS16-Galphao binding; actives lie on both sides. response (% of control binding), % at 10 µM. 1,700 tested, 4% active; in the data active = response below about 74% or above about 130%; inactive = in between;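 note: Galphao activated as the GDP aluminium fluoride complex binding bead-coupled RGS16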
RGS4-Gao single: confirmation of regulators of human RGS4-Galphao interaction | shares compounds with RGS16-Gao HTS | RGS4-Galphao binding, multiplexed bead flow cytometry; actives lie on both sides | binding response (% of control), % at 10 µM | 1,700 tested, 4% active; in the data active = binding response below about 74% or above about 130%; inactive = in between
RGS19-Gao conf: confirmation of regulators of human RGS19-Galphao interaction. shares compounds with RGS16-Gao HTS. AID 1841. 1,700 tested, 5% active. response (percent of control binding), % at 10 µM. bead-based flow cytometry RGS19-Galphao binding; actives lie on both sides; in the data active = response below about 50% or above about 160%; inactive = in between
Target sequence (P09471 whole entry, looked up): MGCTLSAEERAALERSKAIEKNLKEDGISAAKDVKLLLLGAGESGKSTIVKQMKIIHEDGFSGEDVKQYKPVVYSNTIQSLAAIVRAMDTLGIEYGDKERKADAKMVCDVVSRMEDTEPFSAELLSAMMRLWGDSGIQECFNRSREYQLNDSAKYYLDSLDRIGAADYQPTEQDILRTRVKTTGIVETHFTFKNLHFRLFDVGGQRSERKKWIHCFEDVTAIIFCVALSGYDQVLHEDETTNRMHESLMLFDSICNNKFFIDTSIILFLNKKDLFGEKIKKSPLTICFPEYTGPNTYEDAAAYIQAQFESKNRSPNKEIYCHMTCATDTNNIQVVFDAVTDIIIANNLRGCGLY
Target sequence (P49795 whole entry, looked up): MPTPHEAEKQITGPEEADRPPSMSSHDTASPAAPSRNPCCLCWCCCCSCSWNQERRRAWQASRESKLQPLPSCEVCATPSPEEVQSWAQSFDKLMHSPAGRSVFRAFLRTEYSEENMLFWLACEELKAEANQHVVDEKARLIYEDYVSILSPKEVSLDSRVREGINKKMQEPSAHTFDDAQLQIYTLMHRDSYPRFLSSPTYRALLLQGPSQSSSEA
Each line names hits and unclear results; the compound was inactive in the other large screens (follow-up assays come after a bar, where shown); [ ] = remark or other dose. In the library only some 1.2% were active in any assay of this set; here they are far more common. Unless noted, the rule behind the calls is not given here.

Cc1ccccc1-n1c(O)c(/C=N/N2CCOCC2)c(=O)[nH]c1=S	RGS4-Gao reg 150.3[activator], Avidin fluor 78 | Avidin counter inactive | RGS8-Gao single inactive | RGS7-Gao confirm inactive | RGS16-Gao single inactive | RGS4-Gao single inactive | RGS19-Gao conf inactive
COc1ccc(C2CN(C)CC2C(=O)c2ccc(C)cc2)cc1Cl (configuration not stated)	none
CCOP(=S)(OCC)c1ccc(N(C)C)cc1	RGS8-Gao reg 149.4[activator] | RGS-Gao 122.6 | Avidin counter inactive | RGS8-Gao single inactive | RGS7-Gao confirm inactive | RGS16-Gao single inactive | RGS4-Gao single inactive | RGS19-Gao conf inactive
CN(C)C(=O)Nc1cccc(OC(=O)N(C)C)c1	Avidin fluor 178, RGS7-Gao 281.3[activator] | RGS-Gao 126.2 | Avidin counter inactive | RGS8-Gao single inactive | RGS7-Gao confirm inactive | RGS16-Gao single inactive | RGS4-Gao single inactive | RGS19-Gao conf inactive
CN1CCN(c2c(C#N)c(C(F)(F)F)nn2C)CC1	RGS7-Gao inconclusive
